PubChem BioAssay (NCI)
The panel holds about 83,000 compounds, 20% with a hit somewhere; the sample as a whole holds those more often.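 Cell lines were cultured in 96-well plates, exposed to a single compound concentration, and assessed for percent growth 48 hours later.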 Calls of active or inactive are those of the source. The calls were made as follows: active = growth percent below 10; inactive = the rest.

Assays:
Assay in all cases: NCI-60 one-dose screen, 48 h (100 = growth as untreated, 0 = no growth, -100 = all killed)
Details in all cases: 10 µM unless noted
HCT-15 colon = test system: HCT-15 colon
SNB-75 CNS = test system: SNB-75 CNS
SNB-19 CNS = test system: SNB-19 CNS
U251 CNS = test system: U251 CNS
PC-3 prostate = test system: PC-3 prostate
SK-MEL-5 melanoma = test system: SK-MEL-5 melanoma
UACC-62 melanoma = test system: UACC-62 melanoma
LOX IMVI melanoma = test system: LOX IMVI melanoma
SK-MEL-28 melanoma = test system: SK-MEL-28 melanoma
HT29 colon = test system: HT29 colon

Measured: growth

O=C(Cc1ccccc1)Nc1nc(O)c(/C=C2\C(=O)C=Cc3ccccc32)s1
inactive: HCT-15 colon 100% | SNB-75 CNS 95.5% | SNB-19 CNS 92.3% | U251 CNS 101% | PC-3 prostate 92.4% | SK-MEL-5 melanoma 103% | UACC-62 melanoma 94.6% | LOX IMVI melanoma 97.6% | SK-MEL-28 melanoma 114%

CCCNC(=O)Oc1ccc(/C(=C(/C)Cc2ccc(OC)cc2)c2ccc(OCCCN(C)C)cc2)cc1
inactive: HCT-15 colon 70.3% | SNB-75 CNS 80.8% | SNB-19 CNS 88.8% | U251 CNS 63.5% | PC-3 prostate 74.4% | SK-MEL-5 melanoma 86.9% | UACC-62 melanoma 102% | LOX IMVI melanoma 73.4% | SK-MEL-28 melanoma 94.1%

COc1ccc(C/C(C)=C(/c2ccc(OCCN3CCCCC3)cc2)c2ccc(OC(=O)NCc3ccccc3)cc2)cc1
active: HCT-15 colon -85.4% | SNB-75 CNS -88.9% | SNB-19 CNS -90.6% | U251 CNS -97.5% | PC-3 prostate -95.9% | SK-MEL-5 melanoma -100% | UACC-62 melanoma -92.9% | LOX IMVI melanoma -93% | SK-MEL-28 melanoma -85.8%

C=C1CC[C@@H]2[C@](C)(COC(C)=O)[C@H](OC(C)=O)CC[C@@]2(C)[C@@H]1CC(Sc1ccccc1)C1=CCOC1=O (some centres not stated)
inactive: SNB-75 CNS 87% | SNB-19 CNS 51.8% | U251 CNS 22.9% | PC-3 prostate 36.4% | SK-MEL-5 melanoma 13.5%
active: HCT-15 colon -38.4% | UACC-62 melanoma -1.75% | LOX IMVI melanoma -83.9% | SK-MEL-28 melanoma 6.34%

COC(=O)CCC(=O)C(=O)OC
active: U251 CNS 3.32% [10 mM] | PC-3 prostate -5.82% [10 mM] | UACC-62 melanoma -52.8% [10 mM] | LOX IMVI melanoma -19.9% [10 mM] | SK-MEL-28 melanoma -1.85% [10 mM]
inactive: HCT-15 colon 16.6% [10 mM] | SNB-75 CNS 19% [10 mM] | SNB-19 CNS 12.6% [10 mM] | SK-MEL-5 melanoma 64% [10 mM]

O=C1c2cccnc2C(=O)c2c1c(C(=O)NCCn1ccnc1)c1ccccn21
inactive: HCT-15 colon 30.3% | SNB-75 CNS 37.3% | SNB-19 CNS 30.8% | U251 CNS 13% | SK-MEL-28 melanoma 68.4%
active: PC-3 prostate 8.68% | SK-MEL-5 melanoma -97% | UACC-62 melanoma -24.5% | LOX IMVI melanoma 6.67%

CCNc1nc(-c2ccc(Cl)c(OC)c2)c(-c2ccnc(NCCCNS(=O)(=O)c3ccc(Cl)cc3)n2)s1
inactive: HCT-15 colon 61.6% | HT29 colon 19.1% | SNB-75 CNS 77.6% | SNB-19 CNS 81.8% | U251 CNS 51.9% | PC-3 prostate 29.4% | UACC-62 melanoma 29.7% | SK-MEL-28 melanoma 38.9%

CCn1c(SCC(=O)c2ccc(Br)cc2)nnc1-c1ccncc1
inactive: HCT-15 colon 106% | SNB-75 CNS 81.7% | SNB-19 CNS 99.2% | U251 CNS 99.6% | PC-3 prostate 102% | SK-MEL-5 melanoma 98.9% | UACC-62 melanoma 96.8% | LOX IMVI melanoma 101% | SK-MEL-28 melanoma 109%

COc1cc(/C=C\c2cc(/C=C\c3ccc(O)c(OC)c3)n(C(=O)COc3ccc(Cl)cc3Cl)n2)ccc1O
active: HCT-15 colon 9.52% | SNB-75 CNS 5.12% | SK-MEL-5 melanoma -12.9% | UACC-62 melanoma 5.87% | LOX IMVI melanoma 3.79%
inactive: SNB-19 CNS 29% | U251 CNS 16.3% | PC-3 prostate 10.2% | SK-MEL-28 melanoma 26.6%

Cn1c(=O)c2c(nc(NC3=NS(=O)(=O)c4ccccc43)n2CC(=O)N2CCc3ccccc32)n(C)c1=O
inactive: HCT-15 colon 101% | HT29 colon 101% | SNB-75 CNS 94.9% | SNB-19 CNS 101% | U251 CNS 101% | PC-3 prostate 104% | UACC-62 melanoma 97.6% | SK-MEL-28 melanoma 105%

Cc1ccc(NC(=S)NNC(=S)NNc2ccccc2)cc1C
inactive: HCT-15 colon 103% | SNB-75 CNS 107% | SNB-19 CNS 106% | U251 CNS 96.8% | PC-3 prostate 55.7% | SK-MEL-5 melanoma 95.7% | UACC-62 melanoma 104% | LOX IMVI melanoma 106% | SK-MEL-28 melanoma 115%

CCN(CC)CCOc1ccc(-c2c(-c3ccccc3)c(=O)oc3ccccc23)cc1
inactive: HCT-15 colon 72.2% | HT29 colon 51.7% | SNB-75 CNS 81.8% | SNB-19 CNS 90.7% | U251 CNS 85.5% | PC-3 prostate 64.9% | UACC-62 melanoma 82.7% | LOX IMVI melanoma 81.3% | SK-MEL-28 melanoma 98.6%

C#CCn1cnc2c(Nc3cccc(NC(=O)C=C)c3)ncnc21
inactive: HCT-15 colon 73.3% | SNB-75 CNS 66% | SNB-19 CNS 89.9% | U251 CNS 88.2% | PC-3 prostate 71.5% | SK-MEL-5 melanoma 88.7% | UACC-62 melanoma 82.6% | LOX IMVI melanoma 100% | SK-MEL-28 melanoma 87.6%

C[C@]12C=CC(=O)C=C1CCC1C2[C@@H](O)C[C@@]2(C)C1CC[C@]2(O)C(=O)COC(=O)CCC(=O)O (some centres not stated)
inactive: HCT-15 colon 105% | SNB-75 CNS 120% | SNB-19 CNS 104% | U251 CNS 103% | PC-3 prostate 93.4% | SK-MEL-5 melanoma 113% | UACC-62 melanoma 104% | LOX IMVI melanoma 102% | SK-MEL-28 melanoma 107%

O=C1CC(N2C(=O)/C(=C/C(Cl)=C\c3ccc([N+](=O)[O-])cc3)SC2=S)C(=O)N1c1ccc(Cl)cc1 (configuration not stated)
inactive: SNB-75 CNS 17.2% | SNB-19 CNS 17.4% | SK-MEL-5 melanoma 59.9% | UACC-62 melanoma 16.4% | SK-MEL-28 melanoma 18.2%
active: HCT-15 colon -8.75% | U251 CNS 1.45% | PC-3 prostate -5.48% | LOX IMVI melanoma -71.7%

Cc1nc2sc(C(=O)Nc3ccccc3)c(N)c2cc1C(=O)c1ccccc1
inactive: HCT-15 colon 24.4% | SNB-75 CNS 26.2% | SNB-19 CNS 21.3% | U251 CNS 25.4% | PC-3 prostate 33.4% | SK-MEL-5 melanoma 31.9% | UACC-62 melanoma 17.4% | LOX IMVI melanoma 50% | SK-MEL-28 melanoma 46.8%

Cc1ccc(-c2nc(/C=C3/C(=O)Nc4ccccc43)c3ccccn23)cc1
inactive: HCT-15 colon 26.5% | SNB-75 CNS 88.9% | SNB-19 CNS 99.6% | U251 CNS 85.2% | PC-3 prostate 78.3% | SK-MEL-5 melanoma 82.9% | UACC-62 melanoma 84.5% | LOX IMVI melanoma 77.1% | SK-MEL-28 melanoma 133%

O=C1C(Cl)=C(Nc2ccc(O)cc2)C(=O)N1Cc1ccc(Cl)cc1
inactive: HCT-15 colon 19.7% | SNB-75 CNS 59% | SNB-19 CNS 69.5% | U251 CNS 47.1% | PC-3 prostate 45.9% | SK-MEL-5 melanoma 50.7% | UACC-62 melanoma 65.3% | LOX IMVI melanoma 57.7% | SK-MEL-28 melanoma 61.6%

CC(=O)OC[C@]12CCC(C)(C)C[C@H]1[C@@]1(O)[C@H](O)C[C@@H]3[C@@]4(C)CCCNC(C)(C)[C@@H]4CC[C@@]3(C)[C@]1(C)CC2
inactive: HCT-15 colon 111% | SNB-75 CNS 115% | SNB-19 CNS 97.4% | U251 CNS 107% | PC-3 prostate 102% | UACC-62 melanoma 105% | LOX IMVI melanoma 106% | SK-MEL-28 melanoma 108%

C#CCOc1ccc2ncnc(Nc3ccc(NC(=O)CCl)cc3)c2c1
active: HCT-15 colon -32.4% | SNB-19 CNS -22.2% | U251 CNS -83.7% | PC-3 prostate 6.66% | SK-MEL-5 melanoma -90.6% | UACC-62 melanoma -10.1% | LOX IMVI melanoma -80.1%
inactive: SNB-75 CNS 42% | SK-MEL-28 melanoma 36.2%

C[C@@H]1CCC[C@H]1CC(N)C(=O)O (some centres not stated)
inactive: HCT-15 colon 90.6% | SNB-75 CNS 103% | SNB-19 CNS 117% | U251 CNS 114% | PC-3 prostate 96.8% | SK-MEL-5 melanoma 98.5% | UACC-62 melanoma 116% | LOX IMVI melanoma 91.3% | SK-MEL-28 melanoma 108%

CC(C)(C)c1cc(-c2nc3ccc(N4CCN(S(C)(=O)=O)CC4)cc3[nH]2)cc(C(C)(C)C)c1O
inactive: HCT-15 colon 69.2% | SNB-75 CNS 73.8% | SNB-19 CNS 104% | U251 CNS 90.2% | PC-3 prostate 91.7% | SK-MEL-5 melanoma 95.7% | UACC-62 melanoma 94.5% | LOX IMVI melanoma 91.8% | SK-MEL-28 melanoma 94.3%

COc1cc(-c2csc(NC(=O)c3cc(-n4cnc(C)c4)cc(C(F)(F)F)c3)n2)cc(OC)c1OC
inactive: HCT-15 colon 39.5% | HT29 colon 52.6% | SNB-75 CNS 78.6% | SNB-19 CNS 62.2% | U251 CNS 56.9% | PC-3 prostate 37.3% | UACC-62 melanoma 44.1% | LOX IMVI melanoma 53.9% | SK-MEL-28 melanoma 78.9%

O=C(Cn1cc(CN2CCCCCC2)nn1)Nc1ccc2c(ccn2Cc2ccccc2)c1
inactive: HCT-15 colon 93.3% | SNB-75 CNS 76.1% | SNB-19 CNS 98.8% | U251 CNS 80.8% | PC-3 prostate 82.2% | SK-MEL-5 melanoma 87% | UACC-62 melanoma 96.9% | LOX IMVI melanoma 98.2% | SK-MEL-28 melanoma 99.9%

C#CCOc1cccc(Nc2ncnc3c(NC(=O)C=C)cccc23)c1
inactive: HCT-15 colon 21.3% | SNB-75 CNS 23% | SNB-19 CNS 28.1% | U251 CNS 24.7% | PC-3 prostate 23.8% | UACC-62 melanoma 17.4% | SK-MEL-28 melanoma 52.1%
active: SK-MEL-5 melanoma 8.31% | LOX IMVI melanoma 8%

CC(C)CCC[C@@H](C)[C@H]1CC[C@H]2[C@@H]3CC=C4C[C@@H](C(C(=O)O)C(=O)O)CC[C@]4(C)[C@H]3CC[C@]12C
inactive: SNB-19 CNS 18.6%
active: HT29 colon -35.1% | SNB-75 CNS -61.1% | U251 CNS -46.8% | PC-3 prostate -5.95% | UACC-62 melanoma -53.4% | LOX IMVI melanoma -29.3% | SK-MEL-28 melanoma -49.6%

COc1cnc2c(c1)C(=O)c1c-2n(CCCNCCO)c(=O)c2ccncc12
inactive: SNB-75 CNS 12.1%
active: HT29 colon 3.25% | SNB-19 CNS 7.52% | U251 CNS 0.604% | PC-3 prostate 6.97% | SK-MEL-5 melanoma -78.4% | UACC-62 melanoma -49.1% | LOX IMVI melanoma -40.5% | SK-MEL-28 melanoma -13.1%

O=CC1(C2(C=O)c3ccccc3-c3ccccc32)c2ccccc2-c2ccccc21
active: HT29 colon -53.9% | SNB-75 CNS -79.2% | SNB-19 CNS -83% | U251 CNS -63% | PC-3 prostate -64.5% | SK-MEL-5 melanoma -83.7% | UACC-62 melanoma -61.5% | LOX IMVI melanoma -61% | SK-MEL-28 melanoma -38.2%

CN(C)C1CCN(Cc2ccc(NC(=O)c3cncc(C#Cc4cnc(N)c5ncccc45)c3)cc2C(F)(F)F)CC1
inactive: HT29 colon 19.3% | SNB-75 CNS 127% | SNB-19 CNS 97.8% | PC-3 prostate 80.6% | SK-MEL-5 melanoma 50.6% | UACC-62 melanoma 91.5% | LOX IMVI melanoma 63.7%
active: U251 CNS -51.5% | SK-MEL-28 melanoma -53.9%
